Results from PubChem BioAssay AID652054 (National Center for Advancing Translational Sciences (NCATS), 2013).
Out of some 360,000 compounds screened, about 9,100 (2.5%) were called active. Not shown: some 4% with an inconclusive outcome. The full list was thinned out, with actives kept by preference. A number with no mark means an inactive call. Rule as the data show it: active = max response below about -50%; inconclusive = no clear call, values can overlap the other calls; inactive = above that.
% is scaled to controls: 0 for no effect and ±100 for the full control effect.

The compounds below were run against D(3) dopamine receptor (Homo sapiens) (UniProt P35462) (assay: qHTS of D3 Dopamine Receptor Antagonist: qHTS). Conditions: D3R cells, DiscoveRx beta-arrestin luminescence, antagonist mode; hits give low values.
D(3) dopamine receptor (Homo sapiens), sequence (P35462 whole entry, looked up): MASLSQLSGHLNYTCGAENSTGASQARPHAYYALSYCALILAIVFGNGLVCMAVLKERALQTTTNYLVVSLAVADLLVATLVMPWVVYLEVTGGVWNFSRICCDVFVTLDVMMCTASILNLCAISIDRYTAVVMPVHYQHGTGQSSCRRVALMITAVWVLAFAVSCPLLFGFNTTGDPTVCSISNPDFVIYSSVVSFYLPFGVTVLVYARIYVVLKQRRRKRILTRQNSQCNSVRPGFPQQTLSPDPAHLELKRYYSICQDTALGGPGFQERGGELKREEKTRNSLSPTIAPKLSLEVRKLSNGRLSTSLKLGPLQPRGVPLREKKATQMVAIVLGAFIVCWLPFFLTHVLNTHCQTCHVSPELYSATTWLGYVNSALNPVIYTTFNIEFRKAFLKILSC
Method in brief: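 Cells expressing the human receptor were seeded at 1500 cells/well, incubated overnight at 37 degrees C in 5% CO2, then exposed to library compounds with dopamine controls for 90 minutes at 37 degrees C before luminescent detection.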
CCc1nc2c(OCC(=O)C(C)(C)C)cccn2c1N(C)C(=O)c1ccccc1F was tested, and the max response, negative = inhibition was -24.2%. For O=C1NC(Cc2ccccc2)c2nc3ccc(Br)cc3c(=O)n2-c2cc3ccccc3cc21 (configuration not stated), the max response, negative = inhibition was -0.847%. With COc1cc(NC(=O)c2cc(-c3ccc(F)cc3OC(C)C)n[nH]2)cc(OC)c1OC the max response, negative = inhibition was 6.57%. COc1ccccc1CNC(=O)c1cc(-c2cc(F)ccc2OC)n[nH]1 gave a max response, negative = inhibition of 18.6%. With COc1cc(F)ccc1-c1cc(C(=O)NCC2CCCCC2)[nH]n1 the max response, negative = inhibition was -75.3% (active). CC(=O)c1ccc(Nc2nc(C(N)c3ccccc3)cs2)cc1 (configuration not stated) showed a max response, negative = inhibition of 2.63%. Compound C[C@@H]1CN([C@@H](C)CO)S(=O)(=O)c2ccc(-c3ccc(C(=O)N(C)C)cc3)cc2O[C@@H]1CN(C)Cc1ccccc1C(=O)O has a max response, negative = inhibition of 16.1%. With COc1ccc(Cn2nnc3c(=O)[nH]c(C4CCN(C(=O)c5ccccc5Cl)CC4)nc32)cc1 the max response, negative = inhibition was -22.4%. For COc1ccc(CN2CCC(c3nc4ccc(Cl)cc4[nH]3)CC2)cc1, the max response, negative = inhibition was -101% (active). Compound COc1ccc(F)c(-c2nc(CN3CCC(c4ccccc4)CC3)c(C)o2)c1 has a max response, negative = inhibition of -19.4%. Compound COC(=O)C[C@H]1C[C@@H]2c3cc(N(C)C)ccc3O[C@@H]2[C@H](CO)O1 has a max response, negative = inhibition of 17%. CC1CCCN(CC(O)COCc2ccccc2)C1 (configuration not stated) was tested, and the max response, negative = inhibition was -0.0789%. Work on O=C(NCc1ccco1)c1cccc(-c2ccc3nncn3c2)c1 yielded a max response, negative = inhibition of -9.17%. In the case of COc1ccccc1CN1CCN(C(c2ccccc2)c2ccccc2)CC1, the max response, negative = inhibition is reported as -95.1% (active). Work on CC1(C)CN(CCc2ccccc2)C(=O)[C@H]1CC(=O)Nc1ccc(Br)cc1 yielded a max response, negative = inhibition of -16%. Work on CCc1nc2c(OCCC3CCCCC3)cccn2c1N(C)C(=O)c1ccco1 yielded a max response, negative = inhibition of -17.4%. In the case of COc1ccc([C@H]2N[C@]3(CCCN(CC4CCCCC4)C3=O)[C@H]3C(=O)N(C)C(=O)[C@@H]23)cc1, the max response, negative = inhibition is reported as -3.44%. Compound Cc1cccc(C)c1-n1nnnc1C1(C)CCC(=O)N1CCOc1ccccc1 (configuration not stated) has a max response, negative = inhibition of 8.1%. For Cc1ccc(OCCCCN2CCCCC2)c(Br)c1, the max response, negative = inhibition was -102% (active). With COc1ccc(-c2cc3nc(NCCOc4ccccc4)ccn3n2)cc1 the max response, negative = inhibition was 35.5%. Cc1ccc(NC(=S)N(CCCN2CCCC2)Cc2cccn2Cc2ccc(Cl)cc2)cc1 was tested, and the max response, negative = inhibition was -19%. CN(C)CCNC(=O)c1cccc(-c2cnc3c(NC=O)cc(-c4cccc(C(F)(F)F)c4)cn23)c1 showed a max response, negative = inhibition of 0%. CC(C)N1C(=O)c2ccccc2NC(=O)C1C(=O)NCc1cccs1 (configuration not stated) was tested, and the max response, negative = inhibition was -19.3%. With FC(F)(F)Oc1ccccc1C(c1nnnn1C1CCCCC1)N1CCN(C/C=C/c2ccccc2)CC1 (configuration not stated) the max response, negative = inhibition was -77.9% (active). Work on CC(C)(C)c1ccc(C(=O)N2CCC(C(=O)N3CCCCC3)CC2)cc1 yielded a max response, negative = inhibition of 7.98%. Cc1cc(=O)[nH]c(SCC(=O)Nc2ccc(Br)cc2)n1 gave a max response, negative = inhibition of -12.6%. COC(=O)C1=C(C)N(C)C(=O)NC1c1ccc([N+](=O)[O-])o1 (configuration not stated) was tested, and the max response, negative = inhibition was -10.8%. For CC(=O)N(C1=C(Cl)C(=O)c2ccccc2C1=O)c1ccc(C(=O)O)cc1, the max response, negative = inhibition was -17.6%. With O=C(NCc1ccc2c(c1)OCO2)c1cc2c(s1)CS(=O)(=O)C2 the max response, negative = inhibition was -163% (active). For O=C(CCl)Nc1ccc(Sc2ccc(NC(=O)CCl)cc2)cc1, the max response, negative = inhibition was -60.1% (active). In the case of NC(=NC(=O)c1ccccc1)N1CCOCC1, the max response, negative = inhibition is reported as -52.7% (active). CCOc1ccc(NS(=O)(=O)c2ccc(C(=O)NCC(c3ccccc3OC)N3CCCC3)cc2)cc1 (configuration not stated) showed a max response, negative = inhibition of -13.6%. Compound COc1ccc(CN2C(=O)C(CC(=O)NC3CCCCC3)CC(C(=O)N3CCOCC3)=C2C)cc1 (configuration not stated) has a max response, negative = inhibition of -7.02%. Work on COc1cc2ccc(C(C)=O)c(O)c2cc1OC yielded a max response, negative = inhibition of -9.5%. Cc1ccc2c(c1)C1CN(C)CCC1N2C(=O)c1ccccc1NS(=O)(=O)c1ccc(F)cc1C (configuration not stated) was tested, and the max response, negative = inhibition was -23.3%. Work on Cc1ccc(N(C(=O)Cc2cccs2)C2C=CS(=O)(=O)C2)cc1Cl (configuration not stated) yielded a max response, negative = inhibition of 9.44%. OC(COCC1COc2ccccc2O1)CN1CCN(c2ccc(F)cc2)CC1 (configuration not stated) was tested, and the max response, negative = inhibition was -58.5% (active). With Cc1nnc(SCC(=O)NNC(=O)c2ccc(Cl)cc2)n1CC1CCCO1 (configuration not stated) the max response, negative = inhibition was -18.7%. With COc1ccc(NS(=O)(=O)c2cccc3nsnc23)cc1Cl the max response, negative = inhibition was -6.5%. With COc1ccccc1N1CCN(Cc2ccc(OC)c3ccccc23)CC1 the max response, negative = inhibition was -67.7% (active). In the case of Cc1cccc(C)c1NC(=O)C(c1ccc(C(F)(F)F)cc1)n1c(=O)c(-c2ccco2)nc2ccccc21 (configuration not stated), the max response, negative = inhibition is reported as -12.7%. For CC1(C(=O)Nc2ccccc2Br)CCN1C(=O)CC1CC1 (configuration not stated), the max response, negative = inhibition was 27.1%. For CCN1C(=O)[C@H]2[C@@H](c3ccc(C(F)(F)F)cc3)N[C@]3(CCCN(Cc4ccc(Br)cc4)C3=O)[C@H]2C1=O, the max response, negative = inhibition was 2.39%. With CC1=CC(=C(C#N)c2nc3ccccc3s2)C=C(C)N1c1ccc(F)cc1F the max response, negative = inhibition was -51.3% (active). C=CCOc1cccc(C2C(C(=O)c3ccc(C)o3)=C(O)C(=O)N2CCN2CCOCC2)c1 (configuration not stated) gave a max response, negative = inhibition of 0.324%. With CCCNC(=O)C1(C)CCN(Cc2csc(-c3ccc(Cl)cc3)n2)C1 (configuration not stated) the max response, negative = inhibition was -103% (active). For CC1(Cc2ccccc2C#N)C(=O)Nc2ccc(-c3ccc4[nH]ccc4c3)cc21 (configuration not stated), the max response, negative = inhibition was -15.9%. For Cc1nc(Nc2ccc3c(c2)OCCO3)c2nnn(Cc3ccccc3Cl)c2n1, the max response, negative = inhibition was -26.4%. Work on CC1(C(=O)NS(=O)(=O)C2CC2)CCCN(C(=O)CSc2ccccc2)C1 (configuration not stated) yielded a max response, negative = inhibition of 0%. CCOc1ccccc1OCCCNCc1ccccc1 was tested, and the max response, negative = inhibition was -58.9% (active). For CC(=O)c1cccc(S(=O)(=O)N2CCC(n3nnc4cc(F)ccc43)CC2)c1, the max response, negative = inhibition was -14.5%. In the case of CCOc1ccccc1-c1nc(CN2CCC(C(=O)N3CCOCC3)CC2)c(C)o1, the max response, negative = inhibition is reported as -15.7%. Work on O=C(NNS(=O)(=O)Cc1ccccc1)c1ccc([N+](=O)[O-])cc1 yielded a max response, negative = inhibition of -19%. For CCCn1c(N)c(C(=O)CSc2nnc(Cc3cccs3)n2C2CC2)c(=O)[nH]c1=O, the max response, negative = inhibition was 31%. COCOCCn1cc(CN2CCS(=O)(=O)N(Cc3ccc(-c4ccc(OC)cc4)cc3)C(CC(C)C)C2=O)nn1 (configuration not stated) was tested, and the max response, negative = inhibition was 10.8%. C=C1C(=O)[C@]23C[C@H]1CCC2[C@@]1(C)C(C[C@@H]3O)[C@](C)(C(=O)O)CC[C@@H]1O (some centres not stated) gave a max response, negative = inhibition of -16.7%. In the case of Cc1cc(NC(=O)CSCc2nc(-c3cccc(Cl)c3)oc2C)no1, the max response, negative = inhibition is reported as -28.8%. Cc1cc(Br)cn2c(Cc3ccccc3C(F)(F)F)c(-c3ccc(Cl)cc3)nc12 gave a max response, negative = inhibition of 3.99%. N/C(=N\OC(=O)Nc1ccccc1)c1ccno1 was tested, and the max response, negative = inhibition was -63.2% (active). In the case of CCC(C(=O)NC(C)(C)C)n1c(-c2ccccc2)nc2ccccc21 (configuration not stated), the max response, negative = inhibition is reported as 0.73%. For Cc1cc2nc(-c3ccc(Cl)cc3)c(Cc3cccc(F)c3)n2c(C)c1Br, the max response, negative = inhibition was 0%. In the case of Cc1ccc(NC(=O)N2CCC(O)(c3cccnc3)CC2)cc1, the max response, negative = inhibition is reported as 1.47%. Cc1nc2c(OCc3cccc(Cl)c3)cccn2c1N(C)CC1CC1 showed a max response, negative = inhibition of -0.943%. COc1ccc(NC(=O)C/C(C)=N/NC(=O)c2cnccn2)cc1Cl showed a max response, negative = inhibition of 3.87%. For CCSC1=C(C#N)C(=O)n2c1cc1c2CCCC1, the max response, negative = inhibition was -65.6% (active). COc1ccc(OC)c(C(=O)c2ccc(C(=O)N3CCN(Cc4csc(C)n4)CC3)cc2)c1 was tested, and the max response, negative = inhibition was -18%. With CC(C)(C)N1C(=O)[C@H]2[C@@H](c3ccc(Br)cc3)N3C(=O)N(c4cccc(Cl)c4)C(=O)[C@@]3(C)[C@H]2C1=O the max response, negative = inhibition was -1.37%. For O=C(NCCCN1CCN(c2ccc(F)cc2)CC1)Nc1ccc([N+](=O)[O-])cc1, the max response, negative = inhibition was -118% (active). With CCOC(=O)C1(C)CCCN(C(=O)c2ccc(N(C)C)cc2)C1 (configuration not stated) the max response, negative = inhibition was 3.97%. COc1ccc(C(CNC(=O)c2cc3c(s2)CCCC3)N2CCOCC2)cc1 (configuration not stated) was tested, and the max response, negative = inhibition was -51.3% (active). For COc1ccc(N2CCN(Cc3nnc(-c4ccccc4)o3)CC2)cc1, the max response, negative = inhibition was 11.3%. For NC(c1csc(NC(=O)Nc2cccc(C(F)(F)F)c2)n1)C1CCCCC1 (configuration not stated), the max response, negative = inhibition was 13.3%. With CN1CCN(/N=C2/C(=O)Nc3ccc([N+](=O)[O-])cc32)CC1 the max response, negative = inhibition was -3.16%. In the case of CC1CCCCN1S(=O)(=O)c1ccc(S(=O)(=O)N(CC(=O)Nc2ccccc2)Cc2cccs2)cc1 (configuration not stated), the max response, negative = inhibition is reported as 28.7%. N#Cc1ccc(OCC(=O)Nc2nc(-c3ccccn3)cs2)cc1 was tested, and the max response, negative = inhibition was -9.86%. COc1ccc(Nc2ccc3ccccc3c2)cc1 was tested, and the max response, negative = inhibition was -3.21%. Work on CC(=O)c1ccc(OCC(O)CN2CCN(S(=O)(=O)c3cccc(Br)c3)CC2)cc1 (configuration not stated) yielded a max response, negative = inhibition of 22%. For CC(C)C[C@@H]1Cc2[nH][nH]c(=O)c2[C@H](CCc2ccccc2)O1, the max response, negative = inhibition was -13%. For CC(=O)c1cc2c(cc1NC(=O)Cn1nc(-c3ccc(F)cc3)ccc1=O)OCO2, the max response, negative = inhibition was -11.4%. Cc1ccc(C(=O)N[C@H](C(=O)N2CCN(c3ncccn3)CC2)C(C)C)cc1 gave a max response, negative = inhibition of 0%. Compound CC(=O)NN=C(C)c1ccc(NC(=O)C2CC2)cc1 has a max response, negative = inhibition of 3.77%. CC(=O)NC(c1cccc(F)c1)c1nc(-c2cccc(F)c2)cs1 (configuration not stated) gave a max response, negative = inhibition of 2.77%. CCc1ccc(NC(=O)CN2CCC(C(=O)c3ccc(OC)cc3)CC2)cc1 was tested, and the max response, negative = inhibition was -50.9% (active). In the case of CC(=O)Nc1cccc(-c2cc(NC(C)=O)c3ncc(-c4ccccc4)n3c2)c1, the max response, negative = inhibition is reported as 10.2%. Compound O=C(c1cc(S(=O)(=O)N2CCOCC2)ccc1Cl)N1CCOCC1 has a max response, negative = inhibition of -16%. In the case of CCOc1ccc(C(=O)NC2CCN(S(=O)(=O)CC)CC2)cc1, the max response, negative = inhibition is reported as 8.12%. In the case of COc1ccccc1CNC(=O)CCCN1C(=O)NC2(CCCC2)C1=O, the max response, negative = inhibition is reported as -13.5%. For COc1ccccc1-n1c(C)nc2cc(C(=O)NCc3ccc4c(c3)OCO4)ccc21, the max response, negative = inhibition was -53.5% (active). CCCC(=O)N1CCC1(C)C(=O)NS(=O)(=O)c1ccc(Cl)cc1 (configuration not stated) showed a max response, negative = inhibition of 3.58%. CC(C)(C)Cc1c(C2CCCCC2)nc2ccc(Br)cn12 was tested, and the max response, negative = inhibition was 20.9%. With Cc1cc(C(=O)NC2CCN(Cc3ccccc3)CC2)n[nH]1 the max response, negative = inhibition was -81.2% (active). Cc1ccc(-c2ccc(CN3C(C(C)C)C(=O)N(Cc4cn(CCC5OCCO5)nn4)CCS3(=O)=O)cc2)cc1 (configuration not stated) showed a max response, negative = inhibition of 5.58%.
